# Six1-Eya2 inh – Six1/Eya2 interaction inhibition; activity change, % (no concentration beside the values); AID 651725; Q15475+O00167; 360,000 tested, 0.56% active; AlphaScreen GST-Six1/His-Eya2 binding, biochemical; active compounds read low; in the data active = activity change below about -65%; inconclusive = mostly about -30% to -63%
#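 Compounds are tested against tagged Six1 and Eya2 proteins bridged by glutathione donor and nickel acceptor beads; after a one-hour incubation at 37 °C without light, AlphaScreen emission is recorded.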
# CtBP-E1A blk – inhibitors of CtBP/E1A interaction; AlphaScreen GST-E1A/His-CtBP binding, 1536-well; active compounds read low; activity change, % (no concentration beside the values); 340,000 tested, 0.49% active; in the data active = activity change below about -65%; inconclusive = mostly about -30% to -63%
#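 GST-E1A and His-tagged CtBP (125 nM each as 5X stock) were preincubated with pin-transferred compound for 2 h at 37 °C in the dark, then glutathione donor and nickel acceptor beads were added for 1 h before AlphaScreen reading.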
# RORgamma inh – blocks mouse ROR gamma transcriptional activity. Drosophila S2 Gal4-RORgamma UAS-luciferase reporter, 20 h. Potency, µM (series often up to 53.6 µM), for inactives: at the highest dose activity change, negative = inhibition, most hits filed as inhibitors. 310,000 tested, 5.4% active. AID 2551; note: potency is the fitted concentration of half-maximal effect; nearly all actives have a fitted effect of over 60% in size
#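 Drosophila Schneider cells stably carrying a metallothionein-driven Gal4 DBD–ROR gamma fusion and a UAS-Photinus luciferase reporter were exposed to compound for 1 hr, then induced with copper sulfate (700 uM final) for 20 hr at ambient temperature before luminescence reading.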
# PKM2 act – increases activity of human pyruvate kinase M2; P14618; purified PKM2, Kinase-Glo ATP luminescence, activation; response scale: 0% is enzyme alone, no compound; Potency, µM (titrated, usually from 57.5 µM), without a hit: top-dose activation, actives largely listed as activators; 260,000 tested, 0.34% active; AID 1631; note: potency is the fitted concentration of half-maximal effect; nearly all actives have a fitted effect of over 55% in size
# Target sequence (P14618 whole entry, looked up): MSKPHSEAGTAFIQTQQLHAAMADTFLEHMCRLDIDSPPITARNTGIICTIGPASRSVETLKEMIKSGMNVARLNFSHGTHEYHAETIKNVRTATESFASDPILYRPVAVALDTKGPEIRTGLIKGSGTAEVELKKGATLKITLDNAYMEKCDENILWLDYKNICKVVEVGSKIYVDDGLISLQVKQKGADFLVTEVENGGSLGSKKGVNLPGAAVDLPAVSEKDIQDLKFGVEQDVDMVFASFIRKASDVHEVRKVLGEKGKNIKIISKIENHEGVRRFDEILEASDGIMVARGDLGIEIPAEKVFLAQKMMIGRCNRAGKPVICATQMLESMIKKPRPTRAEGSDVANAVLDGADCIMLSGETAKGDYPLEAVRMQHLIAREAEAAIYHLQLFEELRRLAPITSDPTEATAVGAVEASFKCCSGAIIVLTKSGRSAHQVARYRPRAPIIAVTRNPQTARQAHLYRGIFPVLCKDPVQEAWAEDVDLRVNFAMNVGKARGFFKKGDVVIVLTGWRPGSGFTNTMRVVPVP
#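 Purified hPK-M2 (>95% pure) converted ADP (0.1 mM final) to ATP with 0.5 mM PEP in 50 mM imidazole pH7.2, KCl, MgCl2, Tween 20, BSA; 1 h at room temperature. ATP detected by Kinase-Glo luminescence.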
# Gal4-VP16 FLuc – inhibits Gal4-VP16 luciferase reporter, ROR gamma counter-screen; Drosophila S2 Gal4-VP16 UAS-luciferase, luminescence, 20 h; Potency, µM (titrated, usually from 53.6 µM), without a hit: at the top dose activity, negative = inhibition, usual class: inhibitors; 310,000 tested, 3.5% active; AID 2546;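 note: Gal4-VP16 expression switched on by copper sulfate through the metallothionein promoter; potency is the fitted concentration of half-maximal effect; nearly all actives have a fitted effect of over 50% in size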
# * marks the source's active call; other numbers are inactive results; u = inconclusive; x = no result shown; [ ] = dose if it differs, or a comment. Only some compounds are listed: those with a hit (about 5.6% of all), similar ones and a draw of the others. Unless noted, calls come from the whole dose curve; as a rule, active = well fitted curve in the direction sought with a large enough effect; inconclusive = small, poorly fitted or top-dose-only effect, or another doubt; inactive = no such curve, though single readings can be large; an effect the other way counts as inactive or inconclusive. % is set by controls: 0 for no effect and ±100 for the full control effect.
SMILES,Six1-Eya2 inh,CtBP-E1A blk,RORgamma inh,PKM2 act,Gal4-VP16 FLuc
CC(C)C[C@H](NC(=O)[C@@H]1CCCN1C(=O)[C@H](Cc1ccccc1)NC(=O)[C@H](C)NC(=O)[C@H](CCC(=O)O)NC(=O)[C@H](C)NC(=O)[C@H](CO)NC(=O)[C@H](CCC(=O)O)NC(=O)[C@H](CC(=O)O)NC(=O)[C@H](CCC(=O)O)NC(=O)[C@H](C)NC(=O)CNC(=O)[C@H](CC(N)=O)NC(=O)[C@@H]1CCCN1C(=O)[C@H](Cc1ccc(O)cc1)NC(=O)[C@@H](NC(=O)[C@H](CCCCN)NC(=O)[C@@H](NC(=O)[C@@H]1CCCN1C(=O)[C@@H](N)CCCNC(=N)N)C(C)C)C(C)C)C(=O)N[C@@H](CCC(=O)O)C(=O)N[C@@H](Cc1ccccc1)C(=O)O,x,x,-8.0%,x,1.9%
CCCCc1cc(=O)oc2cc(O)ccc12,6.0,1.4,21.0%,-4.5%,-7.3%[10 µM]
O=C(O)CCC(=O)Nc1ccc(N2CCCCCC2)cc1,6.1,-11.6,2.51µM*,-14.1%,-25.0%
O=C(O)c1cccc(NC(=S)N/N=C/c2cccc(O)c2)c1,-0.5,-6.8,0.3%,1.4%,-4.5%
Cc1cc2c(cc1S(=O)(=O)Nc1cccc(C)c1C)n(C)c(=O)c(=O)n2C,-1.2,2.3,u,0.501µM*,-21.0%
O=C(NC(=S)N1CCN(c2ccccn2)CC1)c1ccccc1,14.7,-4.9,2.24µM*,-7.3%,4.47µM*
Cc1cccn2c(CN(C)CCC3CCCCO3)c(C(=O)N3CCCCC3)nc12 (stereo unspecified),5.7,-9.3,-0.4%,-3.6%,0.1%
NC(COCc1ccccc1)c1csc(Nc2ccccn2)n1 (stereo unspecified),-89.0*,-90.1*,x,x,x
O=C1/C(=C/c2ccc(N3CCCC3)cc2)NC(=S)N1C1CC1,-22.3,8.2,7.08µM*,4.4%,11.2µM*
COc1cc(C2NC(=S)NC(C)=C2C(=O)c2ccccc2)ccc1O (stereo unspecified),-3.1,1.3,-20.8%,5.0%,-0.1%
Cn1c(CNC(=O)c2ccco2)nnc1SCC(=O)c1ccccc1,-3.6,8.5,28.2µM*,-9.6%,17.7%
C=C1C(=O)O[C@@H]2[C@H]1[C@@H](OC(=O)/C(C)=C/C)C/C(C)=C\C(=O)/C=C(\C)[C@@H]2O,0.1,x,u,25.5%,11.2µM*
O=C(COc1ccc([N+](=O)[O-])cc1)Nc1ccc2c(c1)nc1n2CCOC1,2.8,-16.8,-12.4%,x,-0.3%
O=c1oc2ccccc2cc1-c1cn2cccnc2n1,-2.8,-7.5,u,-25.7%,u
Cc1nc(N2CCN(Cc3ccc(Cl)cc3)CC2)c2oc3ccccc3c2n1,-15.7,-3.8,-35.3%,-4.9%,-4.7%
Cc1ccc(OCC(=O)NNC(=S)NC(=O)C2CC2)c(C)c1,x,x,8.91µM*,x,-22.5%
COc1ccc(C(=O)NN/C(C)=C/C(=O)c2ccccc2)cc1,-4.3,2.2,6.31µM*,-1.6%,5.01µM*
O=C1c2cccc3cc([N+](=O)[O-])cc(c23)C(=O)N1/N=C/c1ccc(O)cc1O,-27.3,-23.2,-24.0%,-0.5%,u
COc1ccc(C(=O)N2CCC(n3c(C)nc4cc(F)ccc43)CC2)cc1,-3.0,9.4,u,11.2µM*,-1.3%[10 µM]
CC(NC(=S)NCc1ccccc1)C12CC3CC(CC(C3)C1)C2 (stereo unspecified),-1.0,0.7,2.82µM*,-0.3%,u
Cc1ccc(-n2c(CCc3ccccc3)n[nH]c2=S)cc1C,-14.4,-1.4,-15.3%[1.91 µM],-1.5%,u
Cc1c(CN2CCCC(C(=O)c3cccc(OC(C)C)c3)C2)c(=O)n(-c2ccccc2)n1C (stereo unspecified),15.0,x,-9.1%,1.8%,-1.9%
CC1CCCCN1S(=O)(=O)c1ccc(C(=O)Nc2ccccc2-c2nc3ccccc3[nH]2)cc1 (stereo unspecified),4.8,12.1,-10.0%,5.4%,4.2%
COc1ccc(-c2ccc(C(=O)NCc3ccc(N(C)C)cc3)c3occc23)c(C)c1,-65.0*,-66.3*,x,x,x
C[C@H](CO)N1C[C@H](C)[C@H](CN(C)C(=O)c2ccccc2)OCc2ccccc2-c2c(n(C)c3ccccc23)C1=O,6.5,0.9,x,x,x
SMILES,Six1-Eya2 inh,CtBP-E1A blk,RORgamma inh,PKM2 act,Gal4-VP16 FLuc
CCCCNC(=O)Cn1nc(Cc2ccncc2)c2ccccc2c1=O,7.4,x,-41.8%,x,-22.5%
Cc1cc(/C=N/Nc2ccc([N+](=O)[O-])cn2)c(C)n1-c1ccc(C(=O)O)cc1,u,-13.0,-29.8%,7.4%,22.3%
C=CCn1c(SCCNC(C)=O)nc2cc(-c3ccccc3)sc2c1=O,11.3,0.0,u,-1.1%,1.3%
O=C(O)[C@H](Cc1ccccc1)NC(=O)N1CCCCCC1,-1.1,5.3,24.3%,x,-6.7%
COc1cccc(-c2csc(N3CCN(C(=S)NCC(C)C)CC3)n2)c1,-11.9,-4.4,u,0.0%,-0.3%
CC(C)(C)NC(=O)NC12CC3CC(CC(C3)C1)C2,3.1,x,-36.3%,2.0%,1.5%
C[C@@H](NCCCn1cnc2c(OCc3ccccc3)ncnc21)c1cccc2ccccc12,-6.3,-12.9,x,x,x
COc1ccc(NC(=S)NNC(=O)C2CC2c2ccc(C)cc2)cc1 (stereo unspecified),-4.6,-3.2,-21.3%,1.8%,-16.9%
COc1ccc(-n2c(SCC(=O)N3CCOCC3)nc(O)cc2=O)cc1,-16.0,3.2,11.2µM*,6.8%,0.3%
COc1ccc(C(=O)Nc2nc(-c3ccccn3)cs2)cc1S(=O)(=O)N1CCOCC1,-92.5*,x,x,x,x
O=C1c2cccc3cccc(c23)C(=O)N1CCN1CCN(CC(O)COc2ccc3ccccc3c2)CC1 (stereo unspecified),-7.6,-15.1,u,-4.2%,11.2µM*
CCc1ccc(C2=CC(c3cc(Br)ccc3F)n3ncnc3N2)cc1 (stereo unspecified),-13.3,-5.6,u,3.4%,14.1µM*
N#C/C(=C/c1ccc(N2CCOCC2)o1)c1ccc(Cl)cc1,-9.4,-0.7,u,1.26µM*,10µM*
Cc1cccc(NC(=O)CSc2n[nH]c(-c3ccncc3)n2)c1C,-0.8,3.1,20.0%,-4.0%,2.0%
Cc1cc2n(n1)SC(Nc1cc(Cl)ccc1Cl)N2 (stereo unspecified),-2.8,-0.3,0.501µM*,3.6%,0.562µM*
COc1cccc(-c2cncnc2NCc2ccccc2)c1,x,x,u,x,-4.4%
CCCCC(C)/C=C(C)/C=C(\C)C(=O)NC1=CC(O)(/C=C/C=C/C=C/C(=O)NC2=C(O)CCC2=O)C2OC2C1=O (stereo unspecified),x,x,0.562µM*,x,1.26µM*
COc1ccccc1C(=O)NC(=S)Nc1ccc(N2CCCC2)cc1,-23.5,-27.5,u,-6.2%,-14.7%
On1onc2c3cc(-c4ccccc4)nc3ccc21,u,-27.3,7.94µM*,3.3%,10µM*
Cc1cc(-c2c(C)[nH]n(-c3ccc(Cl)cc3)c2=O)n[nH]1,u,u,0.112µM*,1.9%,0.631µM*
CCc1noc(C)c1C(=O)Nc1nnc(CC(C)C)s1,2.7,5.9,x,x,x
CN(C)CCn1c2ccccc2c2nc3ccc([N+](=O)[O-])cc3cc21,-2.6,-1.9,7.94µM*,-3.5%,11.2µM*

# Source: PubChem (National Center for Advancing Translational Sciences (NCATS))
